Data taken from PubChem BioAssay (Tox21).
Inconclusive results are not listed. Entries that show only a call come without a potency. Activity calls are given as the source filed them. Unless noted, the call rests on the fitted dose curve; in most records, active means well fitted curve in the direction sought with a large enough effect in the repeat runs; inconclusive means weak or mixed curves; inactive means no such curve, though single readings can be large; an effect the other way counts as inactive or inconclusive.

What was measured:
[1] = biological target: Glucocorticoid receptor (Homo sapiens) (UniProt P04150); assay: qHTS assay to identify small molecule antagonists of the glucocorticoid receptor (GR) signaling pathway (AID 720692; active means well fitted inhibition curve with a large enough effect in the signal ratio in the repeat runs, not every such curve was filed as active; the % refers to the signal ratio; further: potency means the concentration at half of the fitted maximal effect)
Glucocorticoid receptor (Homo sapiens), sequence (P04150 whole entry, looked up): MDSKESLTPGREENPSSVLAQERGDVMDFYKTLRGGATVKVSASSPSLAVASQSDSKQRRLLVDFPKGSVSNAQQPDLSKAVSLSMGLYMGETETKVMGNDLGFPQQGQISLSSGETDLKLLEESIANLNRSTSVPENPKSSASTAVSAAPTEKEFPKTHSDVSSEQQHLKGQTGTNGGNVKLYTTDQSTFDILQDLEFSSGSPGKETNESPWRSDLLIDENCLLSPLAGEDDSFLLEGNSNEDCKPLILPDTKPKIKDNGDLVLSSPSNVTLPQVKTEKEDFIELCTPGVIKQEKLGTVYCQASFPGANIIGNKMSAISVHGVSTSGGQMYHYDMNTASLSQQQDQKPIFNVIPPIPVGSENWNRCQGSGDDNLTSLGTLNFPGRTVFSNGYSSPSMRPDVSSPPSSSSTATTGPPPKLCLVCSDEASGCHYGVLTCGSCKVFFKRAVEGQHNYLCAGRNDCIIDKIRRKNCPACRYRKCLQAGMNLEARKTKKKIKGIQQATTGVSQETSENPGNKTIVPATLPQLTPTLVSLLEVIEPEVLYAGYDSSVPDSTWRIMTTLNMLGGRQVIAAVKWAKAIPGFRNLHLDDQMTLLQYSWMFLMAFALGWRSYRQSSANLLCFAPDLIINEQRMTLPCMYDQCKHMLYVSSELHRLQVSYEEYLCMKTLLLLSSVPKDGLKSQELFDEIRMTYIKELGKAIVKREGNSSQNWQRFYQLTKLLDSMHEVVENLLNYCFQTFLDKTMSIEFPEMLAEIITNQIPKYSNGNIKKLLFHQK
Outline: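 GR-bla HeLa cells carrying a GRE-driven beta-lactamase reporter received compound after 4 h plating, then dexamethasone (5 nM final). After 18 h at 37C, the FRET substrate was loaded for 2 h at room temperature and fluorescence read.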

[2] = qHTS assay for identifying genotoxic compounds that show differential cytotoxicity against isogenic chicken DT40 cell lines with known DNA damage response pathways - Rev3 mutant cell line (AID 743014); further: nearly all actives have a fitted effect of over 55% in size
[3] = qHTS assay to identify small molecule antagonists of the estrogen receptor alpha (ER-alpha) signaling pathway using the BG1 cell line in the presence of 0.1 nM 17-beta-estradiol - cell viability counter screen (AID 1259241); further: nearly all actives have a fitted effect of over 40% in size
Outline: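 Cells were plated and left 24 hr, compounds in DMSO were pinned in, 17beta-estradiol was added to 0.1 nM final, and after 22 hr CellTiter-Fluor reagent was added for 30 min before fluorescence was read.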

[4] = qHTS assay to identify small molecule antagonists of the androgen receptor (AR) signaling pathway using the MDA cell line in the presence of 0.5 nM R1881 - cell viability counter screen (AID 1259242); further: nearly all actives have a fitted effect of over 45% in size
Outline: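 MDA-kb2 cells (MMTV-luciferase, AR/GR responsive) were treated with compounds plus 0.5 nM R1881 (final) for 16 hr at 37C, 0% CO2. Viability was then read in the same wells as live-cell protease fluorescence (CellTiter-Fluor, 30 min).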

[5] = biological target: Estrogen receptor (Homo sapiens) (UniProt P03372); assay: qHTS assay to identify small molecule antagonists of the estrogen receptor alpha (ER-alpha) signaling pathway using the BG1 cell line in the presence of 0.1 nM 17-beta-estradiol (AID 1259244); further: nearly all actives have a fitted effect of over 50% in size
Estrogen receptor (Homo sapiens), sequence (P03372 whole entry, looked up): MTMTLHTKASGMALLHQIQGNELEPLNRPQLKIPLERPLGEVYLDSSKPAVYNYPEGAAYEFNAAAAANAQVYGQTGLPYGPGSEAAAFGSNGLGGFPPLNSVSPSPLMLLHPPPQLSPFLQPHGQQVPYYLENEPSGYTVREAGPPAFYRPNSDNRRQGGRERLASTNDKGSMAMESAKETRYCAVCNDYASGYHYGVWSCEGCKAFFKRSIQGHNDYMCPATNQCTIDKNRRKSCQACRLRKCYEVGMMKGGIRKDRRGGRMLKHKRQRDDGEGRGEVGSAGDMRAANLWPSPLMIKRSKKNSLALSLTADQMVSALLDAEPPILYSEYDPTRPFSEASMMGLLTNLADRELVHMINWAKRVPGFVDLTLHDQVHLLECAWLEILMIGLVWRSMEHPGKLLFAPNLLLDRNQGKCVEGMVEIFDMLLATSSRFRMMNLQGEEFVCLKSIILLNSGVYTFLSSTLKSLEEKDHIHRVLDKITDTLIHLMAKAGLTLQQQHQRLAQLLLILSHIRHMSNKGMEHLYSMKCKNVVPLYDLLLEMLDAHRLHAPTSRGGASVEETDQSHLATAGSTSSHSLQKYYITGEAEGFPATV
Outline: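 VM7Luc4E2 cells (endogenous full-length ER-alpha, 4×ERE-luciferase), kept 5 days in phenol red-free, charcoal-stripped FBS medium; 4,000 cells/well. Compounds added with 0.1 nM (final) 17beta-estradiol, 22 hr at 37C; luminescence read with ONE-Glo after 30 min.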

[6] = biological target: Nuclear receptor subfamily 1 group I member 2 (Homo sapiens) (UniProt O75469); assay: Human pregnane X receptor (PXR) small molecule agonists, qHTS assay (AID 1346982); further: nearly all actives have a fitted effect of over 35% in size
Nuclear receptor subfamily 1 group I member 2 (Homo sapiens), sequence (O75469 whole entry, looked up): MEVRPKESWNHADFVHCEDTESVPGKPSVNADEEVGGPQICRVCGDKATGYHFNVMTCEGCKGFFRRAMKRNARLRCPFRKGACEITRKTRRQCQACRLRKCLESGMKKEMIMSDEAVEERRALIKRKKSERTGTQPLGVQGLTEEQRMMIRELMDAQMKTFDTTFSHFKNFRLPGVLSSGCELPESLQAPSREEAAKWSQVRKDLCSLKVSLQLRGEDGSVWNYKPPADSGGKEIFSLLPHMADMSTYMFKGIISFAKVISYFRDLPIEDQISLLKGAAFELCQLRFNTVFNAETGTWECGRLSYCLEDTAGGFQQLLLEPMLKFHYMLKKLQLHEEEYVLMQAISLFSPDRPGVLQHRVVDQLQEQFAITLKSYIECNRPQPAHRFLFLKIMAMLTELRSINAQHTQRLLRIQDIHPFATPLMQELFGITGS
Outline: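 PXR-Luc HepG2 reporter cells (CYP3A4-driven luciferase) in 5% charcoal-stripped FBS medium, plated 5 h before compound addition, then treated 24 h at 37C. Luciferase read by ONE-Glo luminescence after 30 min at room temperature.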

[7] = biological target: Acetylcholinesterase (Homo sapiens) (UniProt P22303); assay: Acetylcholinesterase (AChE) small molecule antagonists: colormetric cell-based qHTS assay (AID 1347395; calls by dose curve; further: nearly all actives have a fitted effect of over 30% in size)
Acetylcholinesterase (Homo sapiens), sequence (P22303 whole entry, looked up): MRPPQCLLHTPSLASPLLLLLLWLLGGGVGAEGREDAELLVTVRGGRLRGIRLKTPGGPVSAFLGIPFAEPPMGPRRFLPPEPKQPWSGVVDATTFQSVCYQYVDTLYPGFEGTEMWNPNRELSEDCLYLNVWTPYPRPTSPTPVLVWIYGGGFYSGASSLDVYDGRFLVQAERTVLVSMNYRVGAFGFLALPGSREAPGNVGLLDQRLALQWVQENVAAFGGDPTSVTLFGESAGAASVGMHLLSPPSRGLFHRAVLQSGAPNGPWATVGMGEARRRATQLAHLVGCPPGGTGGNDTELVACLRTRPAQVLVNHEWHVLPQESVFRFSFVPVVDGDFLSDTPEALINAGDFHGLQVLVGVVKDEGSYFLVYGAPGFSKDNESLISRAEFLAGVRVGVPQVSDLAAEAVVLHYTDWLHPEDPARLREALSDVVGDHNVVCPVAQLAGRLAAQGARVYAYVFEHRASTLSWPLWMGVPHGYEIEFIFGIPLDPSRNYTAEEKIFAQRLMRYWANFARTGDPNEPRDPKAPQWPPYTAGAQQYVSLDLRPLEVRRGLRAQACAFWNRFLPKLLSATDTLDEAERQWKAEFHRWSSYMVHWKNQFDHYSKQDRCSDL
Outline: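 Cells (SH-SY5Y, 2,000 per well) are seeded and left overnight at 37 C. Compound is added for 30 min, then DTNB and acetylthiocholine for a further 90 min at 37 C before absorbance-based thiocholine detection.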

[8] = biological target: Acetylcholinesterase (Homo sapiens) (UniProt P22303); assay: Acetylcholinesterase (AChE) small molecule antagonists: enzyme-based qHTS assay (AID 1347397; calls by dose curve; further: nearly all actives have a fitted effect of over 55% in size); settings: Potency: AChE enzyme activity inhibition; outcome: AChE enzyme activity inhibition
Outline: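 Enzyme inhibition was scored from DTNB-detected thiocholine formed by recombinant human AChE acting on acetylthiocholine. The 30 min compound preincubation and 10 min substrate reaction were both run at room temperature, with DMSO as vehicle control.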

[9] = biological target: Acetylcholinesterase (Homo sapiens) (UniProt P22303); assay: Acetylcholinesterase (AChE) small molecule antagonists: fluorescence cell-based qHTS assay (AID 1347398; calls by dose curve; further: nearly all actives have a fitted effect of over 50% in size); settings: Potency: AChE activity; outcome: AChE activity
Outline: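 Endogenous acetylcholinesterase of SH-SY5Y neuroblastoma cells is measured in situ. After overnight attachment and 30 min compound exposure, cells receive acetylthiocholine and Thiolite Green; fluorescence is read after 40 min at room temperature.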

[10] = biological target: Acetylcholinesterase (Homo sapiens) (UniProt P22303); assay: Acetylcholinesterase (AChE) small molecule antagonists: enzyme-based qHTS assay with human liver microsomes (AID 1347399; calls by dose curve; further: nearly all actives have a fitted effect of over 60% in size); settings: Potency: qHTS inhibition; outcome: qHTS inhibition
Outline: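 Recombinant human AChE (50 mU/mL in the enzyme mix) and human liver microsomes (0.25 mg/mL final) were preincubated with compound and NADPH (0.25 mg/mL final) for 30 min at 37 C. Acetylthiocholine/DTNB was then added; thiocholine was read colorimetrically after 10 min at room temperature.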

[11] = qHTS assay for small molecule agonists of the p53 signaling pathway (AID 651631; calls by dose curve; further: nearly all actives have a fitted effect of over 15% in size)
Outline: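 Agonist mode screen using a stably integrated beta-lactamase gene under p53 response elements in HCT-116 cells. Compound exposure lasts 16 h at 37 °C; fluorescence intensity is measured following 2 h FRET substrate loading.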

[12] = biological target: Androgen receptor (Homo sapiens) (UniProt P10275); assay: qHTS assay to identify small molecule antagonists of the androgen receptor (AR) signaling pathway (AID 743035; active means well fitted inhibition curve with a large enough effect in the signal ratio in the repeat runs, not every such curve was filed as active; the % refers to the signal ratio)
Androgen receptor (Homo sapiens), sequence (P10275 whole entry, looked up): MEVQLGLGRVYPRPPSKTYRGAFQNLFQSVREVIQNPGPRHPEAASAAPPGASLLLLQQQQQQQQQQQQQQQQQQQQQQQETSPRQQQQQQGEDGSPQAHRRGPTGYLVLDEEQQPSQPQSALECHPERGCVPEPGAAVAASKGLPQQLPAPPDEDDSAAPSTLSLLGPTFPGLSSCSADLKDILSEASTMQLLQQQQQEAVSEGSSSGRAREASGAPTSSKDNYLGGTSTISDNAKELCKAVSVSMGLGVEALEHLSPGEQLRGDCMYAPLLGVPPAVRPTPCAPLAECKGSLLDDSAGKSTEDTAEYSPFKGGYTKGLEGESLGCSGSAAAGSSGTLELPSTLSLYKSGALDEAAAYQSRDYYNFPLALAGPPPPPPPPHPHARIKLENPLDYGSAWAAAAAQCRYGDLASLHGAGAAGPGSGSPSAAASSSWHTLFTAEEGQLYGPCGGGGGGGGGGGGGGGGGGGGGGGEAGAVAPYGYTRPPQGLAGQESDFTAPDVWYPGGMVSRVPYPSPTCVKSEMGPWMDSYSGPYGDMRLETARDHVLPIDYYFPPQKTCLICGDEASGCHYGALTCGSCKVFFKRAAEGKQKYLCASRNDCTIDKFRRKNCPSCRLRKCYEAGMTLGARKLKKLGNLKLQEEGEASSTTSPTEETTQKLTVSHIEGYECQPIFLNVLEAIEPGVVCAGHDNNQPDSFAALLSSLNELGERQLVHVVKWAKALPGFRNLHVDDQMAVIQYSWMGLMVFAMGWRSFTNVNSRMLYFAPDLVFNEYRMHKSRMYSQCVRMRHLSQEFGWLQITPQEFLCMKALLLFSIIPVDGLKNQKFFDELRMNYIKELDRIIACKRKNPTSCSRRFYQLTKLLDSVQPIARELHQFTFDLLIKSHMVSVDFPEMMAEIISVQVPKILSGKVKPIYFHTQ
Outline: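 HEK293 cells stably carrying UAS-beta-lactamase reporter, 2,000/well, given compounds plus R1881 agonist and incubated 16 h at 37C. LiveBLAzer B/G FRET substrate then added for 2 h at room temperature before fluorescence reading.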

[13] = biological target: Androgen receptor (Homo sapiens) (UniProt P10275); assay: qHTS assay to identify small molecule agonists of the androgen receptor (AR) signaling pathway (AID 743036; active means well fitted activation curve with a large enough effect in the signal ratio in the repeat runs, with a control signal flat, not every such curve was filed as active; the % refers to the signal ratio; further: potency means the concentration at half of the fitted maximal effect)
Outline: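 Quantitative HTS of the Tox21 10K library in HEK293 cells bearing a stably integrated UAS-controlled beta-lactamase reporter. Compound exposure lasted 16 h at 37C. Reporter activity was detected by FRET substrate fluorescence after 2 h at room temperature.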

[14] = biological target: Androgen receptor (Homo sapiens) (UniProt P10275); assay: qHTS assay to identify small molecule agonists of the androgen receptor (AR) signaling pathway using the MDA cell line (AID 743040; further: nearly all actives have a fitted effect of over 20% in size; further: potency means the concentration at half of the fitted maximal effect)
Outline: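 Human breast carcinoma MDA-kb2 reporter cells (MMTV-luc, AR/GR elements) were treated for 16 h at 37C in 0% CO2 following a 5 h settling period. Signal was quantified by ONE-Glo luminescence.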

[15] = biological target: Androgen receptor (Homo sapiens) (UniProt P10275); assay: qHTS assay to identify small molecule antagonists of the androgen receptor (AR) signaling pathway using the MDA cell line (AID 743042; further: nearly all actives have a fitted effect of over 55% in size)
Outline: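 MDA-kb2 breast carcinoma cells carrying MMTV-luciferase (AR/GR responsive) were co-treated with compounds and the agonist R1881 for 16 h at 37C. Inhibition read as ONE-Glo luminescence; CellTiter-Fluor fluorescence measured in parallel for cytotoxicity.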

[16] = biological target: Estrogen receptor (Homo sapiens) (UniProt P03372); assay: qHTS assay to identify small molecule antagonists of the estrogen receptor alpha (ER-alpha) signaling pathway (AID 743069; active means well fitted curve in the direction sought with a large enough effect in the signal ratio in the repeat runs, not every such curve was filed as active; the % refers to the signal ratio)
Outline: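 Reporter cells (ER-alpha-bla, HEK293 background) are conditioned overnight in stripped-serum medium (2% charcoal-stripped FBS). Compound and 17beta-estradiol exposure runs 18 hr at 37C, 5% CO2.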

SMILES: c1ccccc1
- Potency [1]: inactive
- Potency [2]: inactive
- Potency [3]: inactive
- Potency [4]: inactive
- Potency [5]: inactive
- Potency [6]: inactive
- Potency [7]: inactive
- Potency [8]: inactive
- Potency [9]: inactive
- Potency [10]: inactive

SMILES: Cc1ccc([N+](=O)[O-])c(C)c1
- Potency [11]: inactive
- Potency [7]: inactive
- Potency [8]: inactive
- Potency [10]: inactive

SMILES: CNC(=O)OCC[N+](C)(C)C
- Potency [11]: inactive
- Potency [1]: inactive
- Potency [2]: inactive

SMILES: NCC(O)c1cccc(O)c1 (centres undefined)
- Potency [11]: inactive
- Potency [1]: inactive
- Potency [2]: inactive
- Potency [12]: inactive
- Potency [13]: inactive
- Potency [14]: inactive
- Potency [15]: inactive
- Potency [16]: inactive

SMILES: CC(=O)Oc1ccc2c3c1O[C@H]1[C@@H](OC(C)=O)C=C[C@H]4[C@@H](C2)N(C)CC[C@@]341
- Potency [11]: inactive
- Potency [1]: inactive
- Potency [2]: inactive
- Potency [16]: inactive

SMILES: O=C1CN(O)C(c2ccccc2)=c2cc(Cl)ccc2=N1
- Potency [11]: inactive
- Potency [1]: inactive
- Potency [2]: inactive
- Potency [12]: inactive
- Potency [13]: inactive
- Potency [14]: inactive
- Potency [15]: inactive

SMILES: c1cc2c(c(NC3=NCCN3)c1)CCCC2
- Potency [11]: inactive
- Potency [1]: inactive
- Potency [12]: inactive
- Potency [14]: inactive
- Potency [15]: inactive

SMILES: CCOc1ccc2c3c1O[C@H]1[C@@H](O)C=C[C@H]4[C@@H](C2)N(C)CC[C@@]341
- Potency [11]: inactive
- Potency [1]: inactive
- Potency [16]: inactive

SMILES: CC(=O)O[C@H]1CC[C@H]2[C@@H]3CCC4=CC(=O)CCC4=C3C=C[C@]12C
- Potency [11]: inactive
- Potency [1]: 2.68 µM (active)
- Potency [14]: 0.0017 µM (active)
- Potency [15]: inactive

SMILES: O=S(=O)(O)c1cc(O)ccc1O
- Potency [1]: inactive
- Potency [3]: inactive
- Potency [4]: inactive

SMILES: COc1ccc(OC)c([C@@H](O)[C@H](C)N)c1
- Potency [11]: inactive
- Potency [1]: inactive
- Potency [2]: inactive
- Potency [14]: inactive
- Potency [15]: inactive
- Potency [16]: inactive

SMILES: CC(=O)OO
- Potency [11]: inactive
- Potency [2]: inactive
- Potency [16]: inactive

SMILES: CC1(C)S[C@@H]2[C@H](N)C(=O)N2[C@H]1C(=O)O
- Potency [11]: inactive
- Potency [1]: inactive
- Potency [2]: inactive
- Potency [12]: inactive
- Potency [13]: inactive
- Potency [14]: inactive
- Potency [15]: inactive

SMILES: C=CCN(C1=NCCN1)c1c(Cl)cccc1Cl
- Potency [11]: inactive
- Potency [1]: inactive
- Potency [2]: inactive

SMILES: C[C@]12C=CC(=O)C=C1CC[C@@H]1[C@@H]2CC[C@]2(C)OC(=O)CC[C@@H]12
- Potency [11]: inactive
- Potency [2]: inactive

SMILES: C[C@]12CCC(=O)C=C1C=C[C@@H]1[C@@H]2CC[C@@]2(C)[C@H]1CC[C@@]2(O)CCC(=O)O
- Potency [1]: 9.1 µM (active)
- Potency [12]: inactive
- Potency [13]: 3.62 µM (active)
- Potency [14]: 12.7 µM (active)
- Potency [15]: inactive

SMILES: CC(=O)[C@H]1CC[C@H]2[C@@H]3CC[C@@H]4C[C@H](O)CC[C@]4(C)[C@H]3CC[C@]12C
- Potency [11]: inactive

SMILES: C#CC(C)(O)CC (centres undefined)
- Potency [11]: inactive
- Potency [1]: inactive
- Potency [2]: inactive

SMILES: CNC(C)C(O)c1ccc(O)cc1 (centres undefined)
- Potency [16]: inactive

SMILES: C[N+]1(C)[C@@H]2CC[C@H]1CC(OC(=O)c1c[nH]c3ccccc13)C2 (some centres undefined)
- Potency [12]: inactive
- Potency [14]: inactive
- Potency [15]: inactive
- Potency [16]: inactive

SMILES: N#CC1(N2CCCCC2)CCCCC1
- Potency [1]: inactive
- Potency [2]: inactive

SMILES: C[C@]12CC[C@H](OS(=O)(=O)O)CC1=CC[C@@H]1[C@@H]2CC[C@]2(C)C(=O)CC[C@@H]12
- Potency [11]: inactive
- Potency [2]: inactive
- Potency [12]: inactive
- Potency [14]: 21.1 µM (active)
- Potency [15]: inactive
- Potency [16]: inactive

SMILES: O=C(CS(=O)C(c1ccccc1)c1ccccc1)NO (centres undefined)
- Potency [2]: inactive
- Potency [16]: inactive

SMILES: C[C@@H]([C@H](O)c1ccccc1)N(C)C
- Potency [11]: inactive
- Potency [1]: inactive
- Potency [16]: inactive
